The source of these data is article PMC12820563, “FoxP3 forms a head-to-head dimer in vivo and stabilizes its multimerization on adjacent microsatellites”.

Over roughly 16,000 sequences, “rpm ratio (pull-down/input)” has its median near 0.94; the highest 2% begin near 1.7. Only a selection was taken, and the highest values are over-represented in it overall.

The target of this experiment is T1, MBP-FoxP1dN (Mus musculus, UniProt P58462 326-579).
T1 sequence: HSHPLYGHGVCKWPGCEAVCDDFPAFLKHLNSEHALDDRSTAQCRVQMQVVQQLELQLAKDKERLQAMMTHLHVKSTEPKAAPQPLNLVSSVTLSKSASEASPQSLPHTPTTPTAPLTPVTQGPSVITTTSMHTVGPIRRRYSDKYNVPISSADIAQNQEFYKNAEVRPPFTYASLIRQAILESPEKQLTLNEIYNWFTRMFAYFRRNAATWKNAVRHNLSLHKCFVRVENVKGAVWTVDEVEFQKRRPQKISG
Briefly: PD-seq (MBP pull-down with sequencing); 20 mM Tris-HCl pH 7.5, 100 mM NaCl, 1.5 mM MgCl2, 0.4 uM protein, 0.1 uM dsDNA library, 30 min, room temperature, amylose pull-down; high values mean tight binding. The note with it: protein: recombinant; tags: His6-MBP; chain copies: 2; dsDNA, one strand shown. Put shortly: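 The N-terminus-lacking fragment of mouse FoxP3 or FoxP1 carried a His6-MBP tag and was expressed in E. coli. At 0.4 µM it was incubated with 0.1 µM Klenow-filled degenerate double-stranded DNA library for 30 min at room temperature in Tris pH 7.5 buffer with NaCl and MgCl2, and complexes were caught on amylose resin, washed three times, released with proteinase K, PCR-barcoded and Illumina-sequenced. Binding is reads-per-million enrichment of pull-down over input with replicates pooled.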
Consider “GATGATTGTTCTCCCAGCTGATGAATTTCCTATGTCGAGTAAACAAATTTTCCTAATCTTTCTGTTCAAGCGCCATCTAC”, for which the binding signal was 0.811 RPM ratio (pull-down/input).
To “GATGATTGTTCTCCCAGCTGATGAATTATGTAATTCGAGTAAACAAATTTTCCTAATCTTTCTGTTCAAGCGCCATCTAC” belongs 1.31 RPM ratio (pull-down/input); to “GATGATTGTTCTCCCAGCTGATGAATTGAAAAAATCGAGTAAACAAATTTTCCTAATCTTTCTGTTCAAGCGCCATCTAC”, 1.03 RPM ratio (pull-down/input).
With “GATGATTGTTCTCCCAGCTGATGAATTTATTATGTCGAGTAAACAAATTTTCCTAATCTTTCTGTTCAAGCGCCATCTAC” the figure was 1.4 RPM ratio (pull-down/input).
To “GATGATTGTTCTCCCAGCTGATGAATTTGTTGACTCGAGTAAACAAATTTTCCTAATCTTTCTGTTCAAGCGCCATCTAC” belongs 2.35 RPM ratio (pull-down/input).
Regarding “GATGATTGTTCTCCCAGCTGATGAATTGTTTAGCTCGAGTAAACAAATTTTCCTAATCTTTCTGTTCAAGCGCCATCTAC”, the binding signal was 1.89 RPM ratio (pull-down/input).
To “GATGATTGTTCTCCCAGCTGATGAATTTCGGCTGTCGAGTAAACAAATTTTCCTAATCTTTCTGTTCAAGCGCCATCTAC” belongs 0.82 RPM ratio (pull-down/input).
On to “GATGATTGTTCTCCCAGCTGATGAATTATATCTGTCGAGTAAACAAATTTTCCTAATCTTTCTGTTCAAGCGCCATCTAC”, for which the binding signal was 1.08 RPM ratio (pull-down/input).
With “GATGATTGTTCTCCCAGCTGATGAATTTTTTGTTTCGAGTAAACAAATTTTCCTAATCTTTCTGTTCAAGCGCCATCTAC” the figure was 1.13 RPM ratio (pull-down/input); with “GATGATTGTTCTCCCAGCTGATGAATTGTGTTTATCGAGTAAACAAATTTTCCTAATCTTTCTGTTCAAGCGCCATCTAC”, 2.92 RPM ratio (pull-down/input).
With “GATGATTGTTCTCCCAGCTGATGAATTTGATTGATCGAGTAAACAAATTTTCCTAATCTTTCTGTTCAAGCGCCATCTAC” the figure was 1.1 RPM ratio (pull-down/input).
With “GATGATTGTTCTCCCAGCTGATGAATTGCTATGCTCGAGTAAACAAATTTTCCTAATCTTTCTGTTCAAGCGCCATCTAC” the figure was 1.01 RPM ratio (pull-down/input); with “GATGATTGTTCTCCCAGCTGATGAATTAGTCACCTCGAGTAAACAAATTTTCCTAATCTTTCTGTTCAAGCGCCATCTAC”, 0.877 RPM ratio (pull-down/input).
Turning to “GATGATTGTTCTCCCAGCTGATGAATTAATCAACTCGAGTAAACAAATTTTCCTAATCTTTCTGTTCAAGCGCCATCTAC”, the binding signal was 1.1 RPM ratio (pull-down/input).
To “GATGATTGTTCTCCCAGCTGATGAATTTGTTTATTCGAGTAAACAAATTTTCCTAATCTTTCTGTTCAAGCGCCATCTAC” belongs 2.89 RPM ratio (pull-down/input).
With “GATGATTGTTCTCCCAGCTGATGAATTGCCTATGTCGAGTAAACAAATTTTCCTAATCTTTCTGTTCAAGCGCCATCTAC” the figure was 0.918 RPM ratio (pull-down/input); with “GATGATTGTTCTCCCAGCTGATGAATTGCTTATTTCGAGTAAACAAATTTTCCTAATCTTTCTGTTCAAGCGCCATCTAC”, 1.62 RPM ratio (pull-down/input); with “GATGATTGTTCTCCCAGCTGATGAATTACGGGCATCGAGTAAACAAATTTTCCTAATCTTTCTGTTCAAGCGCCATCTAC”, 1.11 RPM ratio (pull-down/input).
“GATGATTGTTCTCCCAGCTGATGAATTTTTGCATTCGAGTAAACAAATTTTCCTAATCTTTCTGTTCAAGCGCCATCTAC”: the binding signal was 1.48 RPM ratio (pull-down/input).
With “GATGATTGTTCTCCCAGCTGATGAATTTATCGCTTCGAGTAAACAAATTTTCCTAATCTTTCTGTTCAAGCGCCATCTAC” the figure was 1.1 RPM ratio (pull-down/input).
With “GATGATTGTTCTCCCAGCTGATGAATTATCAAAATCGAGTAAACAAATTTTCCTAATCTTTCTGTTCAAGCGCCATCTAC” the figure was 1.22 RPM ratio (pull-down/input); with “GATGATTGTTCTCCCAGCTGATGAATTTATTTTATCGAGTAAACAAATTTTCCTAATCTTTCTGTTCAAGCGCCATCTAC”, 1.46 RPM ratio (pull-down/input); with “GATGATTGTTCTCCCAGCTGATGAATTTGCTTACTCGAGTAAACAAATTTTCCTAATCTTTCTGTTCAAGCGCCATCTAC”, 1.69 RPM ratio (pull-down/input).
To “GATGATTGTTCTCCCAGCTGATGAATTCTCTTTATCGAGTAAACAAATTTTCCTAATCTTTCTGTTCAAGCGCCATCTAC” belongs 0.967 RPM ratio (pull-down/input); to “GATGATTGTTCTCCCAGCTGATGAATTATCCGCATCGAGTAAACAAATTTTCCTAATCTTTCTGTTCAAGCGCCATCTAC”, 1.15 RPM ratio (pull-down/input); to “GATGATTGTTCTCCCAGCTGATGAATTATCTGAATCGAGTAAACAAATTTTCCTAATCTTTCTGTTCAAGCGCCATCTAC”, 0.99 RPM ratio (pull-down/input).
“GATGATTGTTCTCCCAGCTGATGAATTGTTTAGATCGAGTAAACAAATTTTCCTAATCTTTCTGTTCAAGCGCCATCTAC”: the binding signal was 2.19 RPM ratio (pull-down/input).
With “GATGATTGTTCTCCCAGCTGATGAATTGCACTCCTCGAGTAAACAAATTTTCCTAATCTTTCTGTTCAAGCGCCATCTAC” the figure was 1.15 RPM ratio (pull-down/input); with “GATGATTGTTCTCCCAGCTGATGAATTATGATTCTCGAGTAAACAAATTTTCCTAATCTTTCTGTTCAAGCGCCATCTAC”, 0.982 RPM ratio (pull-down/input).
Take “GATGATTGTTCTCCCAGCTGATGAATTCGATTCTTCGAGTAAACAAATTTTCCTAATCTTTCTGTTCAAGCGCCATCTAC”: the binding signal was 0.855 RPM ratio (pull-down/input).
As for “GATGATTGTTCTCCCAGCTGATGAATTCCTGAACTCGAGTAAACAAATTTTCCTAATCTTTCTGTTCAAGCGCCATCTAC”, the binding signal is 0.79 RPM ratio (pull-down/input).
Take “GATGATTGTTCTCCCAGCTGATGAATTGTGTAAATCGAGTAAACAAATTTTCCTAATCTTTCTGTTCAAGCGCCATCTAC”: the binding signal is 1.59 RPM ratio (pull-down/input).
